# Results reported in PubChem BioAssay (EPA / NIEHS).
# Inconclusive results are not listed. The source made the active and inactive calls. Rule for the calls: active = hit-call score of the fitted dose curve at least 0.9, where 1 is the maximum; inconclusive = response in the unintended direction; inactive = score below 0.9.
# Read-out: Cytochrome P450 2B6 (Homo sapiens) (UniProt P20813)
# Assay: CLD_CYP2B6_24hr: CellzDirect (CLD) Gene Expression Assay for xenobiotic metabolism (CYP2B6) at 24 hours (AID 2283686)
# Method: CLD_24hr is a cell-based, multiplexed-readout assay that uses hepatocyte, a human liver primary cell, with measurements taken at 24 hours after chemical dosing in a 96-well plate.CLD_CYP2B6_24hr is one of 16 assay component(s) measured or calculated from the CLD_24hr assay. It is designed to make measurements of mRNA induction, a form of inducible reporter, as detected with chemiluminescence signals by Quantitative Nuclease Protection Assay (qNPA) technology.Data from the assay component CLD_CYP2B6_24hr was analyzed at the endpoint, CLD_CYP2B6_24hr, in the positive analysis fitting direction relative to DMSO as the negative control and baseline of activity. Using a type of inducible reporter, gain-of-signal activity can be used to understand changes in the reporter gene as they relate to the gene CYP2B6. Furthermore, this assay endpoint can be referred to as a primary readout. To generalize the intended target to other relatable targets, this assay endpoint is annotated to the cyp intended target family, where subfamily is xenobiotic metabolism.
# Human hepatocyte cultures were treated daily for two consecutive days with fresh dosing solutions containing appropriate concentrations of the 320 ToxCast chemicals (chemical identities were blinded to CellzDirect and other ToxCast collaborators), vehicle control (0.2% DMSO), and positive control inducers as summarized in Table 1. Due to the large number of treatment groups and chemicals examined, the ToxCast chemicals were divided into two groups (spanning two independent cultures of hepatocytes from separate donor preparations (Hu778: ToxCast plates 1 and 2; Hu776: ToxCast plates 3 and 4). Each preparation of human hepatocyte cultures was treated with respective vehicle control, medium only control, set of six positive controls/reference chemicals for the five hepatic receptor pathways, and a subset of eight of the ToxCast chemicals (indoxacarb, pyrithiobac-sodium, norflurazon, cyhalofop-butyl, methomyl, thiram, acetochlor, and propiconazole). These replicate data, coupled with internal replicates designed within the blinded ToxCast chemical library, provided additional data to evaluate interindividual differences between hepatocyte preparations and their potential impact on chemical profiles.Cell morphology and integrity were evaluated using phase-contrast microscopy as an indicator of hepatocyte cell health (Tyson & Green, 1987). Cultures for each treatment group (i.e., media, vehicle [0.2% DMSO], positive control inducers [multiple concentrations], and the ToxCast chemicals [multiple concentrations]) were observed and cell morphology was assessed relative to vehicle control cultures at each harvest time point (0, 6, 24, or 48 h). […] Images were evaluated at the conclusion of the study to assess changes in cell integrity and account for the effects of chemical exposure on uncharacteristic changes in concentration-dependent gene expression profiles. The results from these determinations of apparent cytotoxicity were annotated (yes/no) alongside the corresponding qNPA data for reference.At the conclusion of each treatment period, hepatocyte cultures (96-well) were washed with 1 volume of HBSS, lysed by addition of 25 ul ArrayPlate lysis buffer (HTG, Tucson, AZ), and 70 ul/well of Denaturation Oil, denatured by incubation at 95C for 10 min, and frozen at approximately -70C until analysis by nuclease protection assay (qNPA) (Roberts et al., 2007). For qNPA analysis, cell lysates were thawed at 50C for approximately 30 min, qNPA probes were added, and samples were incubated at 95C for 10 min to begin the detection process by denaturing the target RNA, dissociating the duplexes and secondary structure hybridization. At the conclusion of the hybridization period, S1 nuclease reagent was added to each sample to digest all nonprotected nucleotides at 50C for 60-90 min. […]
Structure (SMILES),AC50,outcome
CCOP(=O)(OCC)Oc1cc(C)nc(C(C)C)n1,20 µM (active),
CCC(=O)Nc1ccc(Cl)c(Cl)c1,3.95 µM (active),
C#CCC1=C(C)C(OC(=O)C2C(C=C(C)C)C2(C)C)CC1=O (stereo not given),4.23 µM (active),
CCOP(=S)(OCC)Oc1ccc([N+](=O)[O-])cc1,0.828 µM (active),
CCOP(=S)(OCC)SCCSCC,3.91 µM (active),
CNC(=O)Oc1cccc2c1OC(C)(C)O2,20 µM (active),
C[Si](Cn1cncn1)(c1ccc(F)cc1)c1ccc(F)cc1,0.179 µM (active),
COP(=O)(NC(C)=O)SC (stereo not given),,inactive
Nc1nc(N)nc(NC2CC2)n1,,inactive
CN1COCN(Cc2cnc(Cl)s2)C1=N[N+](=O)[O-],,inactive
CCOC(=O)CC(SP(=O)(OC)OC)C(=O)OCC (stereo not given),20 µM (active),
O=[N+]([O-])c1cc(C(F)(F)F)c(Cl)c([N+](=O)[O-])c1Nc1ncc(C(F)(F)F)cc1Cl,,inactive
CSc1nc(NC(C)C)nc(NC(C)C)n1,2.99 µM (active),
CNC(=O)ON=C(SC)C(=O)N(C)C,,inactive
CSc1nnc(C(C)(C)C)c(=O)n1N,20 µM (active),
CCCCN(CC)c1c([N+](=O)[O-])cc(C(F)(F)F)cc1[N+](=O)[O-],7.3 µM (active),
CNc1cnn(-c2cccc(C(F)(F)F)c2)c(=O)c1Cl,6.64 µM (active),
COc1cccc(C(=O)NN(C(=O)c2cc(C)cc(C)c2)C(C)(C)C)c1C,2.35 µM (active),
COc1cc(OC)nc(Sc2cccc(Cl)c2C(=O)O)n1,,inactive
CC(C)[C@H](C(=O)O[C@H](C#N)c1cccc(Oc2ccccc2)c1)c1ccc(Cl)cc1,,inactive

Structure (SMILES),AC50,outcome
COP(=O)(OC)OC(Br)C(Cl)(Cl)Br (stereo not given),,inactive
CCOP(=S)(OCC)Oc1cc(C)nc(C(C)C)n1,0.747 µM (active),
CCOP(=S)(OCC)Oc1ccc2c(C)c(Cl)c(=O)oc2c1,1.28 µM (active),
CC(C1CC1)C(O)(Cn1cncn1)c1ccc(Cl)cc1 (stereo not given),4.02 µM (active),
CCOC(=O)COc1cc(-c2nn(C)c(OC(F)F)c2Cl)c(F)cc1Cl,20 µM (active),
CSC1=N[C@@](C)(c2ccccc2)C(=O)N1Nc1ccccc1,,inactive
CCOP(=S)(OCC)OC(Cl)C(Cl)(Cl)Cl (stereo not given),0.201 µM (active),
CN(C)[C@@H]1C(=O)C(C(N)=O)=C(O)[C@@]2(O)C(=O)C3=C(O)c4c(O)cccc4[C@@](C)(O)[C@H]3[C@H](O)[C@@H]12,,inactive
Cc1nn(-c2cc(NS(C)(=O)=O)c(Cl)cc2Cl)c(=O)n1C(F)F,4.18 µM (active),
CCCSP(=O)(OCC)SCCC,2.84 µM (active),
CCC(CC)Nc1c([N+](=O)[O-])cc(C)c(C)c1[N+](=O)[O-],11.4 µM (active),
O=C(O)c1cc(Oc2ccc(C(F)(F)F)cc2Cl)ccc1[N+](=O)[O-],,inactive
CCCCOC(=O)[C@@H](C)Oc1ccc(Oc2ccc(C#N)cc2F)cc1,,inactive
CC(C)=CC1C(C(=O)OCN2C(=O)C3=C(CCCC3)C2=O)C1(C)C (stereo not given),7.4 µM (active),
CNC(=O)ON=C(C)SC,,inactive
CN(C)NC(=O)CCC(=O)O,,inactive
CCc1cnc(C2=NC(C)(C(C)C)C(=O)N2)c(C(=O)O)c1 (stereo not given),,inactive
S=C1NCCN1,,inactive
CCCSP(=O)(OCC)Oc1ccc(Br)cc1Cl (stereo not given),6.22 µM (active),
CC(=NC#N)N(C)Cc1ccc(Cl)nc1,,inactive
